Source: the supplement of paper PMC11417369
± gives the standard deviation of the averaged measurements. Over roughly 25,000 sequences, “ln(normalized median fluorescence intensity)” has its median near 8.9; the highest 2% begin near 10. What follows is part of a selection rich in the highest values, with near analogues and random picks from the rest.

Test system: PfAP2-LT AP2 domain (GST-tagged)
Experiment: gcPBM binding intensity (ln(normalized median fluorescence intensity)); higher = stronger DNA binding
Summary of the method: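 The highest Masliner-normalised natural-log median intensity across replicate spots of either probe orientation is reported as binding intensity. GST-tagged P. falciparum DNA-binding domains expressed in E. coli were applied for 1 h to an Agilent 4 × 180k array of primer-extended double-stranded 36-bp intergenic genomic probes plus negative controls, and bound protein was detected with Alexa488 anti-GST antibody and scanned at 488 nm.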

Sequence	gcPBM binding intensity (ln)
ATAATTAACAAATACACACACACACCCAGACAAAAA [CACACA_site4445]	10.2
AACAAACACGGACACACACACACACTAGAATGATTA [CACACA_site5364]	10.2 ± 0.31
CACACGCACAGACACACACACACATATAAATATGTA [CACACA_site6300]	9.89 ± 0.37
ATAAATGACAGACACACACACAAAAAAAAAAAACAA [CACACA_site2626]	9.84 ± 0.57
ATAATTTGGAAACACACACACACACCCACATATATA [CACACA_site2286]	10.28 ± 0.064
ACACGCACATATATATAAATATATATATATATAAAT [CACACA_negctrl_site1781]	9.6 ± 0.28
TAAACATACAGATACACACACACACCCACAGAGACA [CACACA_site4429]	10.15 ± 0.028
TTTAAAACCTTACATACACACAAATATGTAAATATA [CACACA_site6464]	8.75 ± 0.42
AAAAAACAATTTGTGTGTACACATGATACGTTCGAT [XGTACX_site4112]	9.39 ± 0.28
AAGCATACATCAAGCACACACACACCCACAGAGACA [CACACA_site4362]	9.91 ± 0.22
AAAAAAAAAAGACACACACACACACGGAGATATATA [CACACA_site6216]	10.4 ± 0.19
ATGTAGATAAAACGTGTGCACATGTTTTTTGTTATT	10.3 ± 0.2
TATAAACAGACGAAAACACACATATGTAAATATATA [CACACA_site4428]	9.15 ± 0.44
AACAAAAAAACAAACACACACACACGCATATTTATA [CACACA_site7680]	10.2 ± 0.29
AATATAAATAAAAACACACACAATGGTACCTATATA [CACACA_site7688]	9.3 ± 0.39
AAAGAAAAAAAAAACACACACACACCCATTCAATAT [CACACA_site38]	10.29 ± 0.035
AAAAAAAACATACATACACACACATAAATATATATA [CACACA_site8864]	9.72 ± 0.23
CATATAATTATATATCGTACATATTAATATAATTAC [XGTACX_site401]	8.68 ± 0.38
TTATATAAAGAATGTACACACAGAAATGCACCCACA [CACACA_site2282]	9.39 ± 0.2
AAAAAATAAAACATATATAATATATAATATATATAT [GTGCAC_negctrl_site447]	8.69 ± 0.4
TGCATTATATTAAATTTTTTATTTGTTGATGTTATA [GTGCAC_negctrl_site371]	8.57 ± 0.47
ATGAACAAGGGGCACACACACATTATGACTAATTTA [CACACA_site3204]	9.6 ± 0.45

Sequence	gcPBM binding intensity (ln)
CATATTATATTTTCATGTACACATAACATATTTATA [XGTACX_site4787]	8.76 ± 0.42
CACATACAGATATATACACACAAATATAAATACACA [CACACA_site6512]	9.52 ± 0.4
ATAAAAAAAGGACACACACACATATATATATATATA [CACACA_site5662]	10.46 ± 0.05
AAAAAAAAAAAACATACACACAAATATATACATACA [CACACA_site4011]	9.15 ± 0.33
TCTTTTTGCATGTGTGTGCGCACAAAATACACAAAA [GTGCAC_site9718]	9.39 ± 0.3
AAAAAAAAAAAAAACACACACACAAAAAAAAATATA [CACACA_site1104]	9.68 ± 0.35
TTCTATTCACATTTTACACACGTCCATCGCATTTTA [CACACA_site3453]	9.44 ± 0.46
GTTCATAAATTAAACACACACACACCCCTGGATACC [CACACA_site3331]	10.13 ± 0.085
AAACATAAGGGACACACACACATATATATATATATA [CACACA_site5920]	10.2 ± 0.27
ACATTCAATAAACGTCGTACACTTTCCTTTTTATGA [XGTACX_site3274]	8.86 ± 0.52
GGTACATACAAACACACACACAAAAAAAAAAAAATA [CACACA_site1577]	9.65 ± 0.4
GCTATAAATACAGACGCACACATATACATACAGATA [CACACA_site5778]	9.33 ± 0.42
ATTAAATCCGCACGCACACACACATATTAATAAAAA [CACACA_site3992]	9.71 ± 0.33
AAAAGGAACAGACACACACACATATATATATATATA [CACACA_site3587]	10.3 ± 0.29
TATATTATGACCACCACACACCTATACACATAACAT [CACACA_site7199]	9.45 ± 0.16
ACATAATAAAAAAAACGTACAAATAGGTTTTTCATA [XGTACX_site6645]	8.85 ± 0.57
TCTTTTTTTTTTACTAGTACTTAAAAAAAAAATATG [XGTACX_site4395]	8.28 ± 0.55
ATAAATAAATAAGTACATATATATATGTATATATAT [TGCATGCA_negctrl_site223]	9.05 ± 0.42
AAAGGATATGGACACACACACACATATATATATATA [CACACA_site8686]	10.5 ± 0.15
AAGGTAAACGGACACACACACATACAAAAAAAAAAA [CACACA_site5961]	9.77 ± 0.67
TACACCCAGAAATGCACACACATATATATATATATA [CACACA_site5289]	10.26 ± 0.071
TAAAAGGGGATATATGAACACACAAAAAAAAAATAT [CACACA_site8940]	9.04 ± 0.64

Sequence	gcPBM binding intensity (ln)
TATACAGATAAATACACACACACATATATATATATA [CACACA_site4845]	10.3 ± 0.25
GGAATATTAATAAGAGTGCATTTTGTATTCAATATG	8.66 ± 0.41
CATAAATGTATATAAACATGCAAGGACAGACTTTTA [TGCATGCA_site900]	8.92 ± 0.37
AAGAAAATAAAATAAAAAAAAAAATAAAAAAAATAA [TGCATGCA_negctrl_site516]	8.37 ± 0.74
TGTTTATTTAATAATATTTTTTTTTTTATTATATTA [XGTACX_negctrl_site56]	8.31 ± 0.54
CAACATATATTAATATGTACATATATATAGATATAT [XGTACX_site4107]	8.81 ± 0.44
ATATGAAGTATCGAATTAAGGGCAACAAATAAATTA [CACACA_negctrl_site1116]	8.76 ± 0.57
TTTGTAAAACTATATTGTACTTTTATATATCTACAA [XGTACX_site5507]	8.56 ± 0.47
AGTGAATATTACGAAACACACAAAAAAATACATTTC [CACACA_site511]	9.09 ± 0.38
TTTTTCAGAAAAGAAACACACATATATATATTTATA [CACACA_site2372]	8.56 ± 0.43
TAATAAAGTGAATAATGTACATTTTATTTATTATAT [XGTACX_site6614]	8.62 ± 0.45
TTTCTTTTTTTTTTTTTTTCTGGCTTTTTCTCTTTT [TGCATGCA_negctrl_site599]	8.69 ± 0.49
TTTTTTTCTTGTTTTAAATAATATACTGGAAAAAAA [CACACA_negctrl_site585]	7.88 ± 0.33
TTTATTAATGGACACACACACACACCCAAAATAAAA [CACACA_site4294]	10 ± 0.13
TACACCCATGGACACACACACACGCATAAAAAAAAA [CACACA_site4933]	9.85 ± 0.58
TACAGACAGAAATGCACACACATATATATATATATA [CACACA_site2283]	10.2
ATAAAAATATATGAAACACACAGTTTCTATAAGAAA [CACACA_site4156]	8.68 ± 0.47
AGGATATGCAGACACACACACATATATATATATATA [CACACA_site2201]	10.3 ± 0.23
AAAAAAAAAAAAAACACACACACACCCATACAAAAT [CACACA_site1446]	10.12 ± 0.064
TACACAAATATATACATACACACATATATACGCATA [CACACA_site394]	9.27 ± 0.3
AAAAAAAAAAGACACACACACACACGGACACATACA [CACACA_site7363]	10.3 ± 0.13
ATACACTTTTATATATCAATACATTATGTATTAAGT [CACACA_negctrl_site421]	8.86 ± 0.35

Sequence	gcPBM binding intensity (ln)
AAAAGGAACAGACACACACACATATATAAATATGTA [CACACA_site7656]	9.8 ± 0.42
CATAATACAGATAACACACACAATTATACATAAAAT [CACACA_site5742]	9.59 ± 0.39
AACGCACGAGGACACACACACATATTTATATTTATA [CACACA_site6608]	9.82 ± 0.41
AACATACATAAACACACACACACACCCACAGAGACA [CACACA_site4430]	10.29 ± 0.035
TTTAAAAAAAAAAAAAAAAATTCTACATGTAATTTA [CACACA_negctrl_site1205]	7.96 ± 0.41
ATATACATATTCTTGTGTACATAAAAATTTATATAT [XGTACX_site8726]	8.74 ± 0.35
TTATATATGTATTAATGTACATAGTTGAGAAAGGTA [XGTACX_site1511]	8.78 ± 0.34
GTATAATAGAAACACACACACACACCCAAAAAAAAA [CACACA_site2010]	10.3 ± 0.39
CTAGCAAATACATACACACACACACCCATACATATA [CACACA_site3496]	9.95 ± 0.18
CTGAAGGAAAAAGAAAGTACTTTTTTTTTTTTGAAG [XGTACX_site5973]	8.22 ± 0.68
ATATAAAGAAAAGGAACACACAAATATATATATATA [CACACA_site463]	9.56 ± 0.25
AGCACAAGCACAAGCACACATTTATATATAAATACA [CACACA_site4642]	9.1 ± 0.47
TATTTATTAAGACACACACACACACGCACAAAATAA [CACACA_site6254]	10.3 ± 0.33
TTTTTTTTTTTTTGTGCATGTAGATTTATTGTTATA [TGCATGCA_site582]	8.79 ± 0.39
TATTTTTCCATATGCACACACACCGTATCTAGAATA [CACACA_site6654]	9.47 ± 0.37
CATACACAGAAACACACACACATATATATATATATA [CACACA_site4519]	10.2 ± 0.3
TATATATACATATACACACATACGTACATACATATA [CACACA_site3585]	9.13 ± 0.39
AGACAGCGCACAAACACACAAACACCCACCCACATA [CACACA_site451]	10.1 ± 0.16
ATGAGTGCACAAATATATATATATATATATATATAT [CACACA_negctrl_site404]	10.2 ± 0.26
AAAAAAAGTAAATGTTGTACTATAATATGTAATATA [XGTACX_site7966]	8.63 ± 0.55
CATATATAAAAAAACACACACATATATATATATATA [CACACA_site1195]	9.82 ± 0.042
ATAAAAATAAAAAGTGTGCACACAAAAATATATATA [GTGCAC_site9931]	9.62 ± 0.36
